From PubChem BioAssay AID777 (Sanford-Burnham Center for Chemical Genomics, 2007)
Screen size: about 96,000 compounds; about 19,000 (20%) were called active. A selection follows. Values without a mark were called inactive.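 How the source made its calls: active means blocking of liver enzyme CYP2C9 beyond about 50% at 5 µM (limit read from the data); inactive means the rest.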

Each compound was assayed against Cytochrome P450 2C9 (Homo sapiens) (UniProt P11712) (assay: blockers of cytochrome P450 2C9 activity – biochemical, luminescence, ADME assay, primary screen (AID 777)). Details: CYP2C9 Supersomes, luciferin-H conversion, at 5 µM, stronger effect = higher value.
Chain of Cytochrome P450 2C9 (Homo sapiens) (P11712 whole entry, looked up): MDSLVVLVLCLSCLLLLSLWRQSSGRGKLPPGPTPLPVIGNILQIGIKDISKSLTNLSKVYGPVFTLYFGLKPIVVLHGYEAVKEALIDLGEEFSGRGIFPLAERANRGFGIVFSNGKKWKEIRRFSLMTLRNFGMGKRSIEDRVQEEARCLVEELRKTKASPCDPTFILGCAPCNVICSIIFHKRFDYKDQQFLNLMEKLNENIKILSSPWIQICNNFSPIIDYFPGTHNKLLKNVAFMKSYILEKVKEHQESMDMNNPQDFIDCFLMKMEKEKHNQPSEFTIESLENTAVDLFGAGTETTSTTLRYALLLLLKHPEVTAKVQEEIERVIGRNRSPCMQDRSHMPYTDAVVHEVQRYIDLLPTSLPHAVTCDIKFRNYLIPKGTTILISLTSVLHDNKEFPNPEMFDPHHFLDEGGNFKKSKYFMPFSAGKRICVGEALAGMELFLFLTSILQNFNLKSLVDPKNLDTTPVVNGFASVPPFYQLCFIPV
Cc1ccc(-n2c(SCC(=O)Nc3ccc4c(c3)OCO4)nnc2-c2ccccn2)cc1 gave an inhibition of 43%.
With Cc1ccn2cc(-c3nonc3C)cc2c1 the inhibition was 15.3%.
Compound O=C(NCc1ccc2c(c1)OCO2)C12CC3CC(CC(C3)C1)C2 has an inhibition of 38.2%.
Cc1cccc2cc(CN(Cc3ccc4c(c3)OCO4)Cc3nnnn3C3CCCC3)c(=O)[nH]c12 showed an inhibition of 38.4%.
CCOC(=O)N1CCN(Cc2nc3c(c(=O)n(C)c(=O)n3C)n2Cc2ccccc2)CC1 showed an inhibition of 9.9%.
With CC1CCC(NS(=O)(=O)c2ccc3c(c2)n(C)c(=O)c(=O)n3C)CC1 (stereo unspecified) the inhibition was 8.5%.
CC1(C)CC(CCC(=O)Nc2ccccc2Cl)C(=O)O1 (stereo unspecified) showed an inhibition of -35.4%.
C=C(C)Cn1c(SCC(=O)NCc2ccco2)nc2sc3c(c2c1=O)CCC3 showed an inhibition of 34.6%.
For CN1c2ccccc2-c2nc3ccccc3n2C1c1ccco1 (stereo unspecified), the inhibition was 45.9%.
Compound CC(C)c1ccc(NS(=O)(=O)c2cn(C)c(=O)n(C)c2=O)cc1 has an inhibition of -7.9%.
CSc1nc(-c2ccco2)nn1C(=O)CCc1ccccc1 showed an inhibition of -12.3%.
COc1ccc(C2C(C(=O)Nc3ccccc3OC)=C(C)Nc3nnnn32)c(OC)c1 (stereo unspecified) gave an inhibition of 31.8%.
Compound O=C(Nc1cccc(Cl)c1)Nc1nnc(-c2ccccc2)o1 has an inhibition of 8.9%.
Compound COC(=O)c1ccc(S(=O)(=O)c2ccc(C(=O)OC)s2)s1 has an inhibition of 49.3%.
With Cc1noc(C)c1S(=O)(=O)N(CC(=O)NCc1ccc(Cl)cc1)c1ccc2c(c1)OCO2 the inhibition was 68.9% (active).
Compound CN=C1SC(CC(=O)Nc2ccc(C(=O)O)cc2)C(=O)N1C (stereo unspecified) has an inhibition of 8.3%.
CC1(C)Oc2ccc(C(=O)N3CCOCC3)cc2N(CC(=O)Nc2ccccc2)C1=O showed an inhibition of 45.6%.
In the case of O=C(C1CCCO1)N1CCC(c2nc3ccccc3[nH]2)CC1 (stereo unspecified), the inhibition is reported as -3.1%.
Compound Cc1cc([N+](=O)[O-])ccc1NCc1cccc([N+](=O)[O-])c1 has an inhibition of -1.6%.
For N#Cc1ccccc1-n1c(N)c(C(=O)N2CCCC2)sc1=S, the inhibition was 69.3% (active).
OC(COc1cccc(OCC(O)CN2CCCC2)c1)CN1CCCC1 (stereo unspecified) gave an inhibition of 15.5%.
In the case of Oc1ccc(-c2onc3ccc(Cl)cc23)cc1, the inhibition is reported as 90.2% (active).
CCN(CC)Cc1csc2ccc(Br)cc12 was tested, and the inhibition was -14.3%.
Work on Brc1cccc(-c2nnc3n2CCC3)c1 yielded an inhibition of -21.9%.
In the case of O=C1c2ccccc2C(=O)c2c1cccc2N1CCN(Cc2ccccc2)CC1, the inhibition is reported as 64.6% (active).
Work on Fc1ccccc1/C=C1\CCCC2=C1Nc1ncnn1C2c1ccccc1F (stereo unspecified) yielded an inhibition of 43.9%.
Work on COCCCN1C(=O)C(=O)/C(=C(/O)c2ccc3c(c2)CC(C)O3)C1c1cccnc1 (stereo unspecified) yielded an inhibition of -1%.
Compound CCN=C1SC(CC(=O)Nc2ccc(C)cc2)C(=O)N1CC (stereo unspecified) has an inhibition of -8.7%.
For CN(C)c1ccc(NC(=O)c2ccncc2)c2ccccc12, the inhibition was 43.9%.
COc1cc(OC)c(C(=O)NC2CCCCCC2)cc1OC showed an inhibition of 34.4%.
For C[C@H](NC(=O)OC(C)(C)C)c1nnc(SCC(N)=O)o1, the inhibition was 30.9%.
With Cc1cc(C(=O)Nc2ccccc2N2CCOCC2)c2ccccc2n1 the inhibition was 58.2% (active).
Compound COCCNS(=O)(=O)c1cc(Br)ccc1OC has an inhibition of -13.7%.
With COc1cccc(NC(=O)C2c3cc(OC)c(OC)cc3C(=O)N(C)C2c2cccnc2)c1 (stereo unspecified) the inhibition was 30.6%.
For O=C(Nc1ccccc1N1CCCCC1)c1ccc2nccnc2c1, the inhibition was 28.1%.
In the case of Fc1ccc(N2N=C(c3cccs3)CC2c2ccco2)c(F)c1 (stereo unspecified), the inhibition is reported as 15.7%.
Cc1nc(SCC(=O)N2CC(=O)Nc3ccccc32)c2c(C)c(C)sc2n1 was tested, and the inhibition was 55.2% (active).
O=C(Oc1ccc(-c2nc(-c3ccccn3)no2)cc1)c1ccccc1 was tested, and the inhibition was 87.2% (active).
O=C(OCC(=O)N1CCCC1)c1ccco1 showed an inhibition of 5.6%.
In the case of CCOC(=O)c1nnn(-c2nc(OC)nc(N(C)C)n2)c1-c1ccccc1, the inhibition is reported as 6.1%.
c1csc(-c2nc(-c3ccncc3)no2)c1 gave an inhibition of 11.1%.
Work on CC1(C)Cc2cccc(OCC(=O)Nc3nccs3)c2O1 yielded an inhibition of 31%.
Work on COc1ccc(S(=O)(=O)N(C)CC(=O)Nc2ccc3c(c2)OCCO3)cc1OC yielded an inhibition of 27.4%.
For CCOC(=O)N1CCN(C(=O)CN(c2ccc(C)c(C)c2)S(=O)(=O)c2ccccc2)CC1, the inhibition was 72.9% (active).
CC(=O)CSc1nnc(CSc2ncccn2)n1C1CCCCC1 gave an inhibition of -10.7%.
Work on O=C(c1ccco1)N1CCN(CC(=O)N(C2CCCCC2)C2CCS(=O)(=O)C2)CC1 (stereo unspecified) yielded an inhibition of -18.6%.
In the case of O=C(CCc1ccccc1)Nc1cccc(-c2nnc(-c3ccco3)o2)c1, the inhibition is reported as 19.3%.
CC(C)C(=O)OCC(=O)Nc1ccc2c(c1)CCC2 was tested, and the inhibition was -0.6%.
In the case of OC(C#CCN1CCOCC1)(c1ccccc1)C1CCCCC1 (stereo unspecified), the inhibition is reported as 30%.
For CO/N=C(/CS(=O)(=O)c1ccc(Br)cc1)c1ccc(OC)cc1, the inhibition was 91.6% (active).
With COC(=O)Nc1ncc(CN2CCCCC2)s1 the inhibition was 3.8%.
COc1cccc(Oc2ccc(N)cc2)c1 showed an inhibition of 4.7%.
For O=C(COC(=O)c1ccc(S(=O)(=O)N2CCc3ccccc3C2)cc1)NC(=O)NCc1ccco1, the inhibition was 10.9%.
Compound CSCCC(NC(=O)c1ccc(=O)n(C)n1)c1nc2ccccc2[nH]1 (stereo unspecified) has an inhibition of 10.3%.
For O=C(OCC(=O)c1cccs1)C1=COCCO1, the inhibition was 0.5%.
COC(=O)c1ccc(C(=O)Nc2cc(Cl)ccc2Cl)cc1NC(=O)c1ccccc1C showed an inhibition of -13.7%.
In the case of Cc1nn(Cc2ccc(C(=O)N3N=C(C(F)F)CC3(O)C(F)F)cc2)c(C)c1[N+](=O)[O-] (stereo unspecified), the inhibition is reported as 25.2%.
CCOC1CCCCC1NS(=O)(=O)c1ccc(Cl)cc1 (stereo unspecified) was tested, and the inhibition was 5.6%.
With N#CC(=C1SC=CS1)c1nc(-c2ccccc2)cs1 the inhibition was 52.9% (active).
Work on O=C(NCCc1ccccn1)c1ccc(COc2ccccc2)o1 yielded an inhibition of 13.4%.
For Cc1cc(C)n(C(=O)c2ccc(S(=O)(=O)N3CCCC3)cc2)n1, the inhibition was 86.9% (active).
Cc1ccc(-n2ncc3c2ncn2nc(-c4ccco4)nc32)c(C)c1 showed an inhibition of 0.2%.
Work on Cc1ccccc1-n1c(C)cc(/C=N/NC(=O)c2ccc(CN3CCOCC3)cc2)c1C yielded an inhibition of 31.2%.
With CC(C)C(NC(=O)OCc1ccccc1)C(=O)OCC(=O)N1C(C)CCCC1C (stereo unspecified) the inhibition was 1.2%.
Cc1ccc2nc(/C(C#N)=C\c3ccc(OC(=O)c4cccs4)cc3)[nH]c2c1 was tested, and the inhibition was 81.3% (active).
Work on COc1cc(NS(=O)(=O)c2ccc(N=Cc3c(C)[nH]n(-c4ccccc4)c3=O)cc2)nc(OC)n1 yielded an inhibition of -9.3%.
Compound COC(=O)c1cnn2c(C(F)(F)F)cc(-c3ccco3)nc12 has an inhibition of -10.8%.
For Cc1ccc(C(=O)CS(C)(=O)=O)cc1, the inhibition was -4.7%.
Work on CC(=O)N1CC2(C)CN(C(C)=O)CC(C)(C1)C2=O yielded an inhibition of -0.1%.
For COCCOC(=O)C1=C(C)NC(=O)CC1c1cc2c(cc1Br)OCO2 (stereo unspecified), the inhibition was 8.2%.
With COc1ccc(-n2nnc3c(=O)n(CC(=O)OCc4ccccc4)cnc32)cc1 the inhibition was -16%.
COc1ccc(CCn2nnnc2C(c2ccccc2)N2CCN(C)CC2)cc1OC (stereo unspecified) showed an inhibition of -6%.
Cc1ccc(C(c2nnnn2C(C)(C)C)N2CCc3ccccc3C2)cc1 (stereo unspecified) was tested, and the inhibition was -5.7%.
CCOC(=O)c1c(-c2ccccc2)csc1NC(=S)NC(=O)c1ccccc1 was tested, and the inhibition was 55% (active).
Compound N#CC1=C(N)Oc2n[nH]c(CSc3ccccc3)c2C12C(=O)Nc1ccccc12 (stereo unspecified) has an inhibition of 24.3%.
Oc1ccc(CNc2ccccc2O)cc1 gave an inhibition of 22.4%.
Compound CCc1nn(-c2cc(Oc3cccc4ccccc34)nc(-c3ccccc3)n2)c(N)c1C#N has an inhibition of 20%.
Compound Cc1ccc(-c2nc(C)sc2CC(=O)O)cc1 has an inhibition of 5.6%.
With CCC(C)NC(=O)CCCc1ccccc1 (stereo unspecified) the inhibition was -17.4%.
CCOC(=O)c1cnc(SCc2nc(N)nc(Nc3ccc(OC)cc3)n2)nc1N was tested, and the inhibition was 40.5%.
In the case of CC(C)CCn1c(CN(C)Cc2ccccc2)nc2c1c(=O)n(C)c(=O)n2C, the inhibition is reported as 95.6% (active).
With Cc1ccsc1C(C(=O)NC1CCCCC1)N(C(=O)Cc1cccs1)C1CC1 (stereo unspecified) the inhibition was 18.5%.
For COc1ccc(OC)c(C(c2nnnn2C(C)(C)C)N2CCc3ccccc3C2)c1 (stereo unspecified), the inhibition was 98.9% (active).
For O=C(O)c1cscn1, the inhibition was -3.7%.
With CC(C)C(=O)Nc1cccc(C(=O)Nc2ccc3c(c2)OCO3)c1 the inhibition was 57.2% (active).
With O=C(NCc1cn2ccsc2n1)Nc1cccc(Cl)c1 the inhibition was -17.8%.
CN(C)CCCNc1c2c(c(C#N)c3nc4ccccc4n13)CCC2 was tested, and the inhibition was 7.3%.
With O=C(N/N=C/C=C/c1ccccc1)C1CC1(c1ccccc1)c1ccccc1 (stereo unspecified) the inhibition was 99.5% (active).
For O=C(COC(=O)C12CC3CC(CC(C3)C1)C2)NCc1ccco1, the inhibition was 35.4%.
Compound C=CCNc1nc(C)nc(OC)n1 has an inhibition of -13.4%.
With COc1cc2c(cc1OC)C(c1ccncc1)CC(=O)N2 (stereo unspecified) the inhibition was 34.4%.
In the case of Cc1cccc(OCCCC(=O)Nc2ccc(S(=O)(=O)N3CCCC3)cc2)c1, the inhibition is reported as 65.2% (active).
Cc1nc2ncnn2c(C)c1CCC(=O)N1CCN(C(=O)c2ccco2)CC1 was tested, and the inhibition was -8.6%.
CCc1ccc(N(CC)c2ncnc3nc[nH]c23)cc1 gave an inhibition of 3.4%.
CCOC(=O)c1ccccc1NC(=O)CC1Nc2ccccc2NC1=O (stereo unspecified) was tested, and the inhibition was 29.5%.
COc1ccc(-c2n[nH]c(C)c2-c2ccc(OC)c(OC)c2)c(O)c1 was tested, and the inhibition was 98.8% (active).
In the case of COC(=O)c1ccccc1NC(=O)c1ccccc1NS(C)(=O)=O, the inhibition is reported as 80.6% (active).
Cc1ccc(C2=CSC3=NS(=O)(=O)CCN23)cc1C gave an inhibition of -9.4%.
NC(=O)Cn1c(=O)oc2ccccc21 gave an inhibition of -13.8%.
With CCN(CC)Cc1cc(C(C)=O)ccc1O the inhibition was -7.4%.
For COC(=O)c1cn(-c2ccccc2)nc1-c1cccnc1, the inhibition was 51.7% (active).
